# Reference: PubChem BioAssay (NCATS)
# Records with an inconclusive call do not appear. Where a structure was tested more than once in an assay, its records may differ in their call. Active and inactive are the calls of the source. Unless noted, calls come from the whole dose curve; as a rule, active = well fitted curve in the direction sought with a large enough effect; inconclusive = small, poorly fitted or top-dose-only effect, or another doubt; inactive = no such curve, though single readings can be large; an effect the other way counts as inactive or inconclusive.
# Key:
# [1] = OV-KATE Cancer Cell Toxicity qHTS against the NCATS CANVASS Library (AID 1347345)
# Procedure, shortened: (§1)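 Viability read-out: CellTiter-Glo luminescence after 72 h compound exposure at 37 °C/5% CO2. Cells plated at 1000/well, 4 h pre-incubation; 11-point titration. Bortezomib served as control.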
# [2] = UWB1.289 Cancer Cell Toxicity qHTS against the NCATS CANVASS Library (AID 1347347)
# Procedure, shortened: as §1
# [3] = OV-SAHO Cancer Cell Toxicity qHTS against the NCATS CANVASS Library (AID 1347348)
# Procedure, shortened: as §1
# [4] = Panc-1005 Cancer Cell Toxicity qHTS against the NCATS CANVASS Library (AID 1347349)
# Procedure, shortened: as §1
# [5] = UWB1.289-WTBRCA1 Cancer Cell Toxicity qHTS against the NCATS CANVASS Library (AID 1347354)
# Procedure, shortened: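 Using an ATP-based luminescent reagent after three days of treatment, toxicity is scored across an eleven-concentration range in wells holding 1000 cells each.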
# [6] = G06 Cancer Cell Toxicity qHTS against the NCATS CANVASS Library (AID 1347368)
# Procedure, shortened: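 Quantitative HTS in G06 cells (dog glioma): 72 hr treatment, 11 concentrations, then ATP-based luminescent viability readout; bortezomib 0.1 nM–4.6 uM final as reference.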
# [7] = qHTS for Antimalaria activity screened against the NCATS CANVASS Library (AID 1347380)
# Procedure, shortened: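 Measures proliferation or cytotoxicity against Dd2 blood stages in 72 h cultures, 11-point qHTS dosing, with SYBR Green fluorescence as read-out; dihydroartemisinin titration served as control.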
# [8] = qHTS for activators of Nrf2/ARE signaling pathway screened against the NCATS CANVASS Library (AID 1347391)
# Procedure, shortened: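 Activation of Nrf2/ARE was scored in ARE-bla HepG2 cells after 16 h compound exposure using CCF4 beta-lactamase fluorescence ratio readings.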
# [9] = qHTS for inhibitors of ER calcium dysfunction: SERCaMP assay screened against the NCATS CANVASS Library (AID 1347393)
# Procedure, shortened: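 qHTS in SH-SY5Y reporter cells: 16 h compound pretreatment, 4 h thapsigargin, then secreted Gaussia luciferase measured by luminescence.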
# [10] = test system: Zika virus NS2B-NS3 protease (linked construct); experiment: Primary screen NINDS Rhodamine qHTS for Zika virus inhibitors (AID 1347160)
# Procedure, shortened: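 Each compound, titrated, sat 15 min with 25 nM linked protease before 1.5 microM Rhodamine110 substrate went in. Fluorescence gain over the next 15 min, in pH 8.0 Tris with Tween 20, gave Hill-fitted curves.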
# [11] = Primary qHTS to identify inhibitors of SARS-CoV-2 cell entry (AID 1645846; calls by dose curve); settings: SARS-CoV-2 pseudovirus cell entry assay, luminescence; activity change, negative = inhibition: at 57.1 µM (top of the series) unless noted; outcome: at 57.1 µM (top of the series) unless noted
# Procedure, shortened: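 HEK293 cells stably expressing human ACE2, pre-treated 1 h with compound, then infected with MLV particles pseudotyped with Wuhan-Hu-1 spike (C-terminal 19-aa truncation). Luciferase luminescence after 48 h at 37 °C, normalised to spike PP and bald PP.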
# [12] = Primary qHTS for inhibitors of nuclear receptor binding SET domain protein 2 (NSD2) in an RCH-ACV wild type WT cells (2C) (AID 1645877)
# [13] = qHTS assay to identify inhibitors of the type 1 interferon - major histocompatibility complex class I in skeletal muscle: Counter screen cell viability and HiBit confirmation (AID 1347412); settings: iHSKM muscle cells + IFN-b, HiBiT or CellTiter-Glo, 24 h; for activity change, negative = inhibition: at 45.9 µM (top of the series)
# Procedure, shortened: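 CRISPR HLA-B*08:01-HiBit immortalized human myoblasts (C25cl48) stimulated with 4 ng/ml IFN-beta and compounds (12-point 1:3, top 46 uM final) for 24 h at 37 C. Duplicate plates read by HiBit lytic luminescence or CellTiter Glo ATP.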
# [14] = Cytotoxicity counterscreen for inhibitors of SARS-CoV-2 cell entry (AID 1645845; calls by dose curve); settings: outcome: at 57.1 µM (top of the series) unless noted
# Procedure, shortened: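 After a 15 min room-temperature ATPLite 1step step, luminescence reflected ATP remaining in HEK293-ACE2 cells exposed to compound for 1 h plus 48 h at 37 C, with percent activity set by cell and no-cell controls.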
# [15] = Primary qHTS for inhibitors of nuclear receptor binding SET domain protein 2 (NSD2) in an isogenic RCH-ACV NSD2 p.E1099K mutant (9B) (AID 1645876)
structure (smiles),measurement,setting,value
C=CC(C)(C)[C@@]12C[C@H]3C(=O)N/C(=C/c4cnc[nH]4)C(=O)N3[C@@H]1Nc1ccccc12,Potency,[1],inactive
same,Potency,[2],inactive
same,Potency,[3],inactive
same,Potency,[4],inactive
same,Potency,[5],inactive
same,Potency,[6],inactive
same,Potency,[7],298 nM (active)
CO[C@H]1[C@H](O[C@H]2CC[C@]3(C=O)[C@H]4CC[C@]5(C)[C@@H](C6=CC(=O)OC6)CC[C@]5(O)[C@@H]4CC[C@]3(O)C2)O[C@H](C)[C@H](O)[C@@H]1OC,Potency,[6],296 nM (active)
same,Potency,[7],inactive
same,Potency,[8],inactive
same,Potency,[9],inactive
C[N+](C)(C)CCc1c[nH]c2ccccc12,Potency,[1],inactive
same,Potency,[2],inactive
same,Potency,[3],inactive
same,Potency,[4],inactive
same,Potency,[5],inactive
same,Potency,[6],inactive
same,Potency,[8],inactive
same,Potency,[9],inactive
C=C[C@H]1CN2CCc3c([nH]c4cccc(OC)c34)[C@@H]2C[C@@H]1/C(=C\OC)C(=O)OC,Potency,[10],inactive
same,Potency,[1],inactive
same,Potency,[4],inactive
same,Potency,[5],inactive
same,Potency,[9],17200 nM (active)
C[C@]12CC(O)C3[C@@H](CCC4C[C@@H](O)CC[C@@]43CO)[C@@]1(O)CC[C@@H]2C1=CC(=O)OC1 (some centres not stated),Potency,[10],44000 nM (active)
same,Potency,[2],13300 nM (active)
same,Potency,[6],13200 nM (active)
same,Potency,[7],inactive
same,Potency,[8],inactive
same,Potency,[9],inactive
CC1(C)CC[C@]2(NC(=O)C(C)(F)F)CC[C@]3(C)[C@H](C(=O)C=C4[C@@]5(C)C=C(C#N)C(=O)C(C)(C)[C@@H]5CC[C@]43C)[C@@H]2C1,Potency,[11],1000 nM (active)
same,Potency,[12],7420 nM (active)
same,Potency,[13]; HiBiT,1570 nM (active)
Cn1c(/C=C/CO)c(CO)c2c1C(=O)C=C(N1CC1)C2=O,Potency,[14],inactive
same,Potency,[11],inactive
same,Potency,[15],inactive
same,Potency,[12],inactive
Cc1[nH]ncc1-c1cc2nc([C@@H]3CC4CCN3CC4)[nH]c(=O)c2s1,Potency,[15],2350 nM (active)
same,Potency,[12],934 nM (active)
same,Potency,[13]; HiBiT,4430 nM (active)
same,"activity change, negative = inhibition",[13]; Viability,15.9% (inactive)
COC(=O)[C@@]12OC[C@]34[C@H]([C@@H](O)[C@@H]1O)[C@@]1(C)CC(=O)C(O)=C(C)[C@@H]1C[C@H]3OC(=O)[C@H](OC(=O)/C=C(\C)C(C)C)[C@@H]24,"activity change, negative = inhibition",[11],-94.1%
same,Potency,[15],296 nM (active)
same,Potency,[12],235 nM (active)
same,Potency,[13]; HiBiT,88.3 nM (active)
same,"activity change, negative = inhibition",[13]; Viability,-8.02% (inactive)
COc1cc2cc(c1Cl)N(C)C(=O)C[C@H](OC(=O)C(C)C)[C@]1(C)O[C@@H]1[C@H](C)[C@@H]1C[C@@](O)(NC(=O)O1)[C@H](OC)/C=C/C=C(\C)C2,"activity change, negative = inhibition",[11],-80.9%
same,Potency,[15],inactive
same,Potency,[12],inactive
N#CC(O[C@@H]1O[C@H](CO[C@@H]2O[C@H](CO)[C@@H](O)[C@H](O)[C@H]2O)[C@@H](O)[C@H](O)[C@H]1O)c1ccccc1 (some centres not stated),Potency,[14],inactive
same,Potency,[15],inactive
same,Potency,[12],inactive
C=C[C@H]1CN2CCC1C[C@@H]2[C@@H](O)c1ccnc2ccccc12 (some centres not stated),Potency,[14],inactive
same,"activity change, negative = inhibition",[11],-29.6%
same,Potency,[15],inactive
same,Potency,[12],inactive
COc1cc(C)[nH]c(=O)c1CNC(=O)c1c(C)n([C@H](C)C2CCN(CC(F)(F)F)CC2)c2ccccc12,Potency,[14],inactive
same,"activity change, negative = inhibition",[11],4.42%
same,Potency,[12],inactive
CCCCCCC(C)(C)c1cc(O)c2c(c1)OC(C)(C)C1CC=C(CO)C[C@H]21 (some centres not stated),Potency,[14],inactive
same,"activity change, negative = inhibition",[11],-8.86%
same,Potency,[15],inactive
same,Potency,[12],inactive
same,Potency,[13]; Viability,35200 nM (active)
CO/C1=C/C(C)=C\[C@@H](C)[C@@H](O)[C@@H](C)C/C(C)=C\C=C/[C@H](OC)[C@@H]([C@@H](C)[C@@H](O)[C@H](C)[C@@]2(O)C[C@@H](O)[C@H](C)[C@@H](C(C)C)O2)OC1=O,Potency,[14],1580 nM (active)
same,Potency,[11],1580 nM (active)
same,Potency,[15],49.4 nM (active)
same,Potency,[12],39.3 nM (active)
CC(N[C@H]1C[C@@H]1c1ccccc1)c1ccc2c(c1)OCCO2 (some centres not stated),Potency,[14],inactive
same,"activity change, negative = inhibition",[11],-4.37%
same,Potency,[15],inactive
same,Potency,[12],inactive
CC(=O)O[C@@]12CO[C@@H]1C[C@H](O)[C@@]1(C)C(=O)[C@H](O)C3=C(C)[C@@H](O)C[C@@](O)([C@@H](OC(=O)c4ccccc4)[C@H]21)C3(C)C,Potency,[15],inactive
COC(=O)[C@]12CCC(C)(C)C[C@H]1[C@H]1C(=O)C=C3[C@@]4(C)C=C(C#N)C(=O)C(C)(C)[C@@H]4CC[C@@]3(C)[C@]1(C)CC2,Potency,[14],2820 nM (active)
same,Potency,[11],1000 nM (active)
same,Potency,[12],5900 nM (active)
same,Potency,[13]; HiBiT,1570 nM (active)
Cc1c(N)nc([C@H](CC(N)=O)NC[C@@H](N)C(N)=O)nc1C(=O)N[C@H](C(=O)N[C@@H](C)[C@H](O)[C@@H](C)C(=O)N[C@@H](C(=O)NCCc1nc(-c2nc(C(=O)NCCC[S+](C)C)cs2)cs1)[C@@H](C)O)C(O[C@H]1O[C@H](CO)[C@H](O)[C@@H](O)[C@H]1O[C@H]1O[C@H](CO)[C@@H](O)[C@H](OC(N)=O)[C@@H]1O)c1cnc[nH]1 (some centres not stated),Potency,[14],inactive
same,Potency,[11],1120 nM (active)
same,"activity change, negative = inhibition",[11],-97.2%
same,Potency,[15],inactive
CCC1/C=C/C=CCC(C)C(O)[C@@](C)(O)C(=O)C(C)C(O)C(C)C(=O)C(C)C(O)C(C)C=CC(=O)O[C@H]2C(C)C(CC1)O[C@]1(CCC(C)C(CC(C)O)O1)C2C (some centres not stated),"activity change, negative = inhibition",[13]; HiBiT,-31.9% (inactive)
same,"activity change, negative = inhibition",[13]; Viability,-23.7% (inactive)
COC12C(COC(N)=O)C3=C(C(=O)C(C)=C(N)C3=O)N1CC1C2N1C (configuration not stated),Potency,[14],inactive
same,Potency,[15],1660 nM (active)
same,Potency,[12],1050 nM (active)
CC(C)(NC(=O)O[C@@H]1CN2CCC1CC2)c1csc(-c2ccc(F)cc2)n1,Potency,[14],inactive
O=C(CBr)N1CC([N+](=O)[O-])([N+](=O)[O-])C1,Potency,[14],inactive
same,"activity change, negative = inhibition",[11],-11.3% [at 114 µM]
C[C@@H](C1CC[C@@]2(O)C3=CC(=O)[C@@H]4C[C@@H](O)[C@@H](O)C[C@]4(C)[C@H]3CC[C@]12C)[C@H](O)CCC(C)(C)O (some centres not stated),Potency,[14],inactive
same,"activity change, negative = inhibition",[11],-30.2%
same,Potency,[15],inactive
same,Potency,[12],inactive
CC(C)[C@]12O[C@H]1[C@@H]1O[C@@]13[C@@]1(C)CCC4=C(COC4=O)[C@@H]1C[C@@H]1O[C@@]13C2=O,Potency,[15],37.2 nM (active)
same,Potency,[12],33.2 nM (active)
same,Potency,[13]; HiBiT,49.7 nM (active)
same,"activity change, negative = inhibition",[13]; Viability,4.52% (inactive)
